# In PubChem BioAssay (NCI):
# Several values for one entry are separate records, joined by “and”; a condition that tells them apart may be missing. Equal entries are not always repeated. Compounds without any hit were thinned out: in the full panel of roughly 83,000, 20% have a hit.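 Growth was measured after 48 h exposure to one concentration of compound in 96-well plates. Values under 10 count as active.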 A number with no mark means an inactive call. Activity calls are given as the source filed them.
# Tested on: MDA-MB-468 breast
# Experiment: NCI-60 one-dose screen, 48 h (100 = growth as untreated, 0 = no growth, -100 = all killed)
# Conditions: 10 µM unless noted
row,SMILES,growth
1,CCCSc1nc(N)nc2nc[nH]c12,113%
2,Cc1cccc(/C=C\C(=O)c2ccc(Cl)cc2)c1,106% and 90.9%
3,CN1CCN(Cc2ccc(NC(=O)c3cccc(C#Cc4c(N)ncc5ccc(F)cc45)c3)cc2C(F)(F)F)CC1,-61.7% (active)
4,O=C1NC(=O)c2cc([N+](=O)[O-])cc3cccc1c23,91%
5,CN=C(N)N/N=C(\C)c1ccc2c(c1)Cc1cc(/C(C)=N/NC(N)=NC)ccc1-2,-90.7% (active)
6,COc1ccc(S(=O)(=O)NC2c3ccccc3CC2O)cc1OC (configuration not stated),111%
7,COc1nc2c(cc1S(=O)(=O)c1ccccc1)CCc1c-2cnn1Cc1ccccc1,45.7%
8,C(=C\c1c[nH]c2ccccc12)/c1ccc2ccccc2n1,68.5%
9,CCN(CC)c1ccc(/C=N/NC(=O)C[N+](C)(C)C)cc1,112%
10,Cc1cc2ccccc2c2cc3ccccc3cc12,5.23% (active)
11,Nc1ncc(-c2ccc3ncnc(Nc4cncc(Cl)c4)c3c2)cn1,7.6% (active)
12,N#Cc1cnn(-c2nc3c(Cl)cccc3s2)c1N,85.3%
13,Nc1nc(N)c2c(n1)NC(c1ccc(Cl)cc1)C1CCc3ccccc3C1=N2 (configuration not stated),18.6%
14,Nc1[nH]n2cc(-c3ccc(F)cc3)nc2c1N=Nc1ccc(S(N)(=O)=O)cc1,83.4%
15,C=CCSc1nnc(-c2ccc(C(C)(C)C)cc2)n1-c1cccc(C(F)(F)F)c1,21.5%
16,CC(=O)Oc1cc2ccccc2cc1C(C)C,98.8%
17,C/C(=N/NC(=S)Nc1ccccc1)c1nc2ccc(Cl)cc2[nH]1,-44.3% (active)
18,O=C(CCCCCCN1CC(=O)N2[C@@H](c3ccc(Cl)s3)c3[nH]c4ccccc4c3C[C@H]2C1=O)NO,30.7%
19,C=CCn1cc(-c2nc3ccccc3s2)c2cc(-c3ccc4c5c(cccc35)C(=O)N(CCN3CCNCC3)C4=O)ccc21,88.4%
20,COc1ccc([C@@H]2[C@@H](Oc3ccccc3)C(=O)N2c2cc(OC)c(OC)c(OC)c2)cc1F,4.05% (active)
21,N=C(N)c1ccc(-c2ccc(-c3cc(Cl)cc(Cl)c3)s2)nc1,15.7%
22,CSc1nc(CC(C)C)c(C#N)c(=O)n1C,-2.71% (active)
23,COc1ccc(S(=O)(=O)NCCCNc2nccc(-c3cn(C(C)(C)C)nc3-c3ccc(Cl)c(OC)c3)n2)cc1,76.8%
24,CC(=O)c1c([Si](C)(C)C)c2cc(C#N)ccn2c1C(=O)c1ccc(Br)cc1,79.9%
25,COc1cc(C(=O)/C=C/c2c(-c3ccc(F)cc3)nc3sc(C)cn23)cc(OC)c1OC,14.1%
26,CC(C)C1CCC(C)C(C2(C#N)C(N)=NC(N)=C2C#N)C1=O (configuration not stated),107%
27,O=C(Cn1c[n+](CC(=O)c2ccc([N+](=O)[O-])cc2)c2ccccc21)Nc1cccc2cccnc12,9.02% (active)
